PubChem BioAssay (NCI)
About 83,000 compounds went through this panel and 20% of them were active in at least one assay; those are over-represented in the sample as a whole.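 Activity criterion: percent growth below 10, measured after cells in 96-well plates were exposed to a single compound concentration for 48 hours.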 The source made the active and inactive calls.

test system: HL-60(TB) leukemia; test: NCI-60 one-dose screen, 48 h (100 = growth as untreated, 0 = no growth, -100 = all killed); conditions: 10 µM unless noted

Row | Structure (SMILES) | growth
1 | C=C1C(=O)O[C@H]2[C@H]1CC/C(COC(=O)CCCC(=O)OC/C1=C/CC[C@@]3(C)O[C@H]3[C@H]3OC(=O)C(=C)[C@@H]3CC1)=C\CC[C@@]1(C)O[C@@H]21 | -41.8% (active)
2 | Cc1ccnc2nc(C(=O)OCC(=O)Nc3ccc(-c4ccccc4)cc3)nn12 | 72.8% (inactive)
3 | Nc1ccc(C2=NN(c3ccccc3)C(c3ccc(Cl)cc3)C2)cc1 (centres undefined) | 59.6% (inactive)
4 | NC(CSC(c1ccccc1)(c1ccccc1)c1ccc2c(c1)OCO2)C(=O)O (centres undefined) | -26.2% (active)
